Results as given in PubChem BioAssay (EPA / NIEHS).
Calls of active or inactive are those of the source. Rule for the calls: active = hit-call score of the fitted dose curve at least 0.9, where 1 is the maximum; inactive = score below 0.9.

Legend:
Conditions in all cases: mRNA level, 48 h; actives raise or lower the signal
[1] = read-out: JUN Transcription Factor, JUN (gene 3725); assay: LTEA_HepaRG_JUN: Life Technologies and Expression Analysis (LTEA) Assay for JUN Transcription Factor using HepaRG (AID 2283513)
How it was run: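 Read-out is JUN transcript level by TaqMan qRT-PCR, normalized to ACTB, GAPDH and POLR2A, after 48 h chemical treatment of HepaRG cells. Concentration-response spanned eight half-log points up to 100 uM in 0.5% DMSO.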

[2] = read-out: Lipase C (LIPC), LIPC (gene 3990); assay: LTEA_HepaRG_LIPC: Life Technologies and Expression Analysis (LTEA) Assay for Lipase C (LIPC) using HepaRG (AID 2283514)
How it was run: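 LIPC expression was quantified by qRT-PCR against three housekeeping genes (ACTB, GAPDH, POLR2A). Differentiated human HepaRG cells received eight half-log doses (top 100 uM, 0.5% DMSO) in duplicate for 48 h; fitting bidirectional relative to DMSO.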

[3] = read-out: Lipoprotein lipase (LPL), LPL (gene 4023); assay: LTEA_HepaRG_LPL: Life Technologies and Expression Analysis (LTEA) Assay for Lipoprotein lipase (LPL) using HepaRG (AID 2283515)
How it was run: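 LPL transcript levels quantified by TaqMan qRT-PCR against three housekeeping genes after 48 h chemical treatment of HepaRG cells. Eight-point half-log series from 100 uM in 0.5% DMSO, tested in duplicate; bidirectional fitting versus vehicle.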

[4] = read-out: MicroRNA 122 (MIR122), gene 406906; assay: LTEA_HepaRG_MIR122: Life Technologies and Expression Analysis (LTEA) Assay for MicroRNA 122 (MIR122) using HepaRG (AID 2283516); note: the transcript read is the microRNA miR-122
How it was run: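 Human liver HepaRG cultures receive test chemicals for 48 h at eight half-log concentrations from 100 uM. Expression is quantified by qRT-PCR with ACTB/GAPDH/POLR2A normalization and fitted bidirectionally against 0.5% DMSO.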

[5] = read-out: matrix metalloproteinase-10 (MMP10), MMP10 (gene 4319); assay: LTEA_HepaRG_MMP10: Life Technologies and Expression Analysis (LTEA) Assay for matrix metalloproteinase-10 (MMP10) using HepaRG (AID 2283517)
How it was run: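 Expression measured by TaqMan qRT-PCR with ACTB/GAPDH/POLR2A normalisation after 48 h chemical exposure of HepaRG cells. Eight half-log concentrations, top 100 uM, 0.5% DMSO vehicle, duplicates; gain or loss fitted against vehicle.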

MYC, MYC (gene 4609) = assay: LTEA_HepaRG_MYC: Life Technologies and Expression Analysis (LTEA) Assay for MYC using HepaRG (AID 2283518)
How it was run: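 Differentiated human HepaRG cells, plated 48 h then switched to serum-free induction medium, were exposed in duplicate for 48 h to 8-point half-log series up to 100 uM in 0.5% DMSO. MYC mRNA measured by qRT-PCR, normalized to ACTB/GAPDH/POLR2A.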

[6] = read-out: matrix metalloproteinase-3 (MMP3), MMP3 (gene 4314); assay: LTEA_HepaRG_MMP3: Life Technologies and Expression Analysis (LTEA) Assay for matrix metalloproteinase-3 (MMP3) using HepaRG (AID 2283519)
How it was run: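 Fluidigm-based TaqMan qRT-PCR, normalized to ACTB, GAPDH and POLR2A and fitted bidirectionally versus 0.5% DMSO, measured transcript levels. Treatment: duplicate 48 h exposures of HepaRG cells, ~100,000/well, to eight half-log concentrations topping at 100 uM.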

[7] = read-out: Paternally Expressed 10 (PEG10), PEG10 (gene 23089); assay: LTEA_HepaRG_PEG10: Life Technologies and Expression Analysis (LTEA) Assay for Paternally Expressed 10 (PEG10) using HepaRG (AID 2283520)
How it was run: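 Human HepaRG cultures are dosed for 48 h across an eight-point half-log series starting at 100 uM, with 0.5% DMSO as vehicle and baseline. Gain or loss of PEG10 transcript is measured by qRT-PCR and fitted in both directions.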

[8] = read-out: Nuclear factor NF-kappa-B p105 subunit (Homo sapiens) (UniProt P19838); assay: LTEA_HepaRG_NFKB1: Life Technologies and Expression Analysis (LTEA) Assay for Nuclear Factor Kappa B Subunit 1 (NFKB1) using HepaRG (AID 2283521)
How it was run: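 Differentiated human HepaRG cells in serum-free induction medium with 0.5% DMSO were exposed for 48 h to eight half-log concentrations, top 100 uM, in duplicate. NFKB1 mRNA measured by Fluidigm TaqMan qRT-PCR, normalised to ACTB, GAPDH and POLR2A; bidirectional fit versus DMSO.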

[9] = read-out: Protein phosphatase 2A (PPP2R4), PTPA (gene 5524); assay: LTEA_HepaRG_PPP2R4: Life Technologies and Expression Analysis (LTEA) Assay for Protein phosphatase 2A (PPP2R4) using HepaRG (AID 2283522)
How it was run: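 Cells were plated, cultured 48 h, switched to serum-free induction medium, then dosed for 48 h (8 points, max 100 uM, 0.5% DMSO). RNA was isolated and PPP2R4 expression measured by TaqMan qRT-PCR.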

[10] = read-out: Phosphatase and tensin (PTEN), PTEN (gene 5728); assay: LTEA_HepaRG_PTEN: Life Technologies and Expression Analysis (LTEA) Assay for Phosphatase and tensin (PTEN) using HepaRG (AID 2283523)
How it was run: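 Read-out: TaqMan qRT-PCR of PTEN transcript, normalized to three housekeeping genes, fitted in both directions against 0.5% DMSO. Differentiated human HepaRG cultures received chemicals for 48 h, eight-point half-log series topping at 100 uM.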

[11] = read-out: solute carrier (SLC22A1), SLC22A1 (gene 6580); assay: LTEA_HepaRG_SLC22A1: Life Technologies and Expression Analysis (LTEA) Assay for solute carrier (SLC22A1) using HepaRG (AID 2283524)
How it was run: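 Transcript level of SLC22A1 quantified by qRT-PCR (normalized to three housekeeping genes) after 48 h chemical exposure of HepaRG cells, eight concentrations up to 100 µM, half-log steps, 0.5% DMSO vehicle. Gain or loss relative to DMSO fitted bidirectionally.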

[12] = read-out: Pyruvate Dehydrogenase Kinase 4 (PDK4), PDK4 (gene 5166); assay: LTEA_HepaRG_PDK4: Life Technologies and Expression Analysis (LTEA) Assay for Pyruvate Dehydrogenase Kinase 4 (PDK4) using HepaRG (AID 2283525)
How it was run: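 Readout is qRT-PCR of PDK4 transcript, normalized to three housekeeping genes, with bidirectional fitting against 0.5% DMSO vehicle. Differentiated HepaRG cells were treated 48 h in serum-free induction medium, duplicate wells, eight-point half-log series topping at 100 uM.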

[13] = read-out: NAD(P)H dehydrogenase [quinone] 1 (NQO1), NQO1 (gene 1728); assay: LTEA_HepaRG_NQO1: Life Technologies and Expression Analysis (LTEA) Assay for NAD(P)H dehydrogenase [quinone] 1 (NQO1) using HepaRG (AID 2283526)
How it was run: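 Transcript induction or suppression is quantified by qRT-PCR in human HepaRG liver cells dosed for 48 hours. Eight half-log concentrations topping at 100 uM are used, with 0.5% DMSO as vehicle and baseline.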

[14] = read-out: Nuclear factor erythroid 2-related factor 2 (Homo sapiens) (UniProt Q16236); assay: LTEA_HepaRG_NFE2L2: Life Technologies and Expression Analysis (LTEA) Assay for Nuclear factor erythroid 2-related factor 2 (NFE2L2) Transcription Factor using HepaRG (AID 2283527);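 note: TaqMan qRT-PCR transcript level normalised to ACTB GAPDH and POLR2A housekeeping genes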
How it was run: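 NFE2L2 transcript level was read by qRT-PCR (housekeeping ACTB/GAPDH/POLR2A normalisation) after 48 h chemical treatment of HepaRG in serum-free induction medium. Duplicate 8-point half-log curves, top 100 uM, 0.5% DMSO vehicle; up- or down-regulation fitted against vehicle.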

[15] = read-out: succinate dehydrogenase complex iron sulfur subunit B (SDHB), SDHB (gene 6390); assay: LTEA_HepaRG_SDHB: Life Technologies and Expression Analysis (LTEA) Assay for succinate dehydrogenase complex iron sulfur subunit B (SDHB) using HepaRG (AID 2283528)
How it was run: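 HepaRG cells (~100,000/well, plated 48 h) exposed in duplicate for 48 h in serum-free induction medium to 8-point half-log series from 100 uM in 0.5% DMSO; mRNA by qRT-PCR normalised to ACTB, GAPDH, POLR2A; bidirectional fit versus DMSO.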

[16] = read-out: Signal transducer and activator of transcription 3 (Homo sapiens) (UniProt P40763); assay: LTEA_HepaRG_STAT3: Life Technologies and Expression Analysis (LTEA) Assay for Signal transducer and activator of transcription (STAT3) using HepaRG (AID 2283529)
How it was run: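 STAT3 transcript quantified by qRT-PCR against three housekeeping genes (ACTB, GAPDH, POLR2A), fitted both directions relative to DMSO. HepaRG cultures exposed 48 h to eight half-log concentrations, top 100 uM, 0.5% DMSO, serum-free induction medium.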

[17] = read-out: solute carrier (SLCO1B1), SLCO1B1 (gene 10599); assay: LTEA_HepaRG_SLCO1B1: Life Technologies and Expression Analysis (LTEA) Assay for solute carrier (SLCO1B1) using HepaRG (AID 2283530)
How it was run: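 Differentiated human HepaRG cells, plated 48 h, switched to serum-free induction medium and exposed in duplicate for 48 h to 8 half-log concentrations (top 100 uM) in 0.5% DMSO. SLCO1B1 mRNA by TaqMan qRT-PCR, normalized to ACTB/GAPDH/POLR2A.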

Measured: outcome

Signal transducer and activator of transcription 3 (Homo sapiens), sequence (P40763 whole entry, looked up): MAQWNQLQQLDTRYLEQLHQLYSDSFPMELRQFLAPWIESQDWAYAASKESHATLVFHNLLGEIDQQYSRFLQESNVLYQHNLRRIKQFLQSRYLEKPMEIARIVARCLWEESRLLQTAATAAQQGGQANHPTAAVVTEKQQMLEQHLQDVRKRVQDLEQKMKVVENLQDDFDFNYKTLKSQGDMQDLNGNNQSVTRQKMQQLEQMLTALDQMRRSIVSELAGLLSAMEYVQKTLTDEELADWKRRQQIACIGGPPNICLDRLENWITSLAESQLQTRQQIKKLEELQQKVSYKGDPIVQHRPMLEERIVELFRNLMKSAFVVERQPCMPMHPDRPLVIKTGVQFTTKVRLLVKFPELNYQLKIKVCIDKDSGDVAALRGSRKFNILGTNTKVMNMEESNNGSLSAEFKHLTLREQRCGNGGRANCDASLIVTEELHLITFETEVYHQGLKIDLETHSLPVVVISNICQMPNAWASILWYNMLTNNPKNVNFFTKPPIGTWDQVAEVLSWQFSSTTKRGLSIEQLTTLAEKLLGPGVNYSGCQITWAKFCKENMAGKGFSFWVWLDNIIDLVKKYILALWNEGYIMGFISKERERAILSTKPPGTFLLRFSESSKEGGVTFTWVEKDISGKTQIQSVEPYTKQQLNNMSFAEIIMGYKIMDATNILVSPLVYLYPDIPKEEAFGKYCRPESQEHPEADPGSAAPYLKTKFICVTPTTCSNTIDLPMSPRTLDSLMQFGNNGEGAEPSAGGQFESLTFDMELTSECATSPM
Nuclear factor NF-kappa-B p105 subunit (Homo sapiens), sequence (P19838 whole entry, looked up): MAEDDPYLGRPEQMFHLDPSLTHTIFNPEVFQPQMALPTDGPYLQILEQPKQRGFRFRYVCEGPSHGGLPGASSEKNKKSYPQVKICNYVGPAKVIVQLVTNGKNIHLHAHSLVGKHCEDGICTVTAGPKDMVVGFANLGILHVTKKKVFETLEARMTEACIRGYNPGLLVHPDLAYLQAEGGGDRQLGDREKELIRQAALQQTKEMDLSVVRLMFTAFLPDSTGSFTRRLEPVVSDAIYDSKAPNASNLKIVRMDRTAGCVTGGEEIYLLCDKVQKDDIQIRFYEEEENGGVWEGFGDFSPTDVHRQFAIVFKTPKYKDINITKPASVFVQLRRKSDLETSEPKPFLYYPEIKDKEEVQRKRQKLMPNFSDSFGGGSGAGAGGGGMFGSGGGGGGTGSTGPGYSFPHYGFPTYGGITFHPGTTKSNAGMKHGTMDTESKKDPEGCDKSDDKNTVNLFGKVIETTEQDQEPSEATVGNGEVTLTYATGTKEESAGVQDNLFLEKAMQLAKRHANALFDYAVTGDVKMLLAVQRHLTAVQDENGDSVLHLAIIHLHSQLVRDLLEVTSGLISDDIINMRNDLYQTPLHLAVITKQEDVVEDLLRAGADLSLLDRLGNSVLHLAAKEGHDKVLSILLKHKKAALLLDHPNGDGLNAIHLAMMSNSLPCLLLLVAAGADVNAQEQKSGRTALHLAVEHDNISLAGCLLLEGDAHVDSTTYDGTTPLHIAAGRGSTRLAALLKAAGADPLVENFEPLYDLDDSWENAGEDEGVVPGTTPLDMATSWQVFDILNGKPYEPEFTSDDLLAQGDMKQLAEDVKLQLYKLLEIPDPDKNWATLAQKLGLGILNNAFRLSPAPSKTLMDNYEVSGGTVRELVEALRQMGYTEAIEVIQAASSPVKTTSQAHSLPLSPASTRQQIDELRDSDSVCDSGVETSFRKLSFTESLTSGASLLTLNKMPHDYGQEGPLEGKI
Nuclear factor erythroid 2-related factor 2 (Homo sapiens), sequence (Q16236 whole entry, looked up): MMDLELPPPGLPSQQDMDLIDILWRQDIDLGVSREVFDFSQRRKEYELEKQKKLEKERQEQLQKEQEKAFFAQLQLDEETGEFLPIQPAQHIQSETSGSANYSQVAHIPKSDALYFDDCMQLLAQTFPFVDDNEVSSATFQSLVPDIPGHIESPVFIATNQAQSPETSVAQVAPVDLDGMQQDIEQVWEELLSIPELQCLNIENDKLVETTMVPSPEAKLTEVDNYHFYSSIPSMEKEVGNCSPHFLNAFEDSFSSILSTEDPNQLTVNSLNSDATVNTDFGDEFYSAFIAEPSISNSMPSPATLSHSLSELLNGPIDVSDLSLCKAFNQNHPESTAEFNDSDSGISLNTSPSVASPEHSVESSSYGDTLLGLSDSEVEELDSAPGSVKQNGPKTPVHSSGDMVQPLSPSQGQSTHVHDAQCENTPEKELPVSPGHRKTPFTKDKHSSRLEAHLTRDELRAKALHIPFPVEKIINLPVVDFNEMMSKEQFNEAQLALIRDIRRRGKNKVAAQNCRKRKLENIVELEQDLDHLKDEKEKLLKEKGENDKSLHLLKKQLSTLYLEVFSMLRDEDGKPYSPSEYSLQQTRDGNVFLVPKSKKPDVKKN

c1cc[n+]2c(c1)-c1cccc[n+]1CC2
inactive: all assays above
